Measured values as given in the GenesisPotency data set.
Out of some 290,000 compounds screened, about 3,000 (1%) were called active. No stated cut-off is given here; in the data, active means inhibition mostly above about 36% (no sharp cut-off); inactive means mostly below about 34%. The entries come from a sample that favours actives as a whole.

Biological target: T1, Nucleotide-binding oligomerization domain-containing protein 1, Homo sapiens (UniProt Q9Y239)
T1 sequence (whole entry): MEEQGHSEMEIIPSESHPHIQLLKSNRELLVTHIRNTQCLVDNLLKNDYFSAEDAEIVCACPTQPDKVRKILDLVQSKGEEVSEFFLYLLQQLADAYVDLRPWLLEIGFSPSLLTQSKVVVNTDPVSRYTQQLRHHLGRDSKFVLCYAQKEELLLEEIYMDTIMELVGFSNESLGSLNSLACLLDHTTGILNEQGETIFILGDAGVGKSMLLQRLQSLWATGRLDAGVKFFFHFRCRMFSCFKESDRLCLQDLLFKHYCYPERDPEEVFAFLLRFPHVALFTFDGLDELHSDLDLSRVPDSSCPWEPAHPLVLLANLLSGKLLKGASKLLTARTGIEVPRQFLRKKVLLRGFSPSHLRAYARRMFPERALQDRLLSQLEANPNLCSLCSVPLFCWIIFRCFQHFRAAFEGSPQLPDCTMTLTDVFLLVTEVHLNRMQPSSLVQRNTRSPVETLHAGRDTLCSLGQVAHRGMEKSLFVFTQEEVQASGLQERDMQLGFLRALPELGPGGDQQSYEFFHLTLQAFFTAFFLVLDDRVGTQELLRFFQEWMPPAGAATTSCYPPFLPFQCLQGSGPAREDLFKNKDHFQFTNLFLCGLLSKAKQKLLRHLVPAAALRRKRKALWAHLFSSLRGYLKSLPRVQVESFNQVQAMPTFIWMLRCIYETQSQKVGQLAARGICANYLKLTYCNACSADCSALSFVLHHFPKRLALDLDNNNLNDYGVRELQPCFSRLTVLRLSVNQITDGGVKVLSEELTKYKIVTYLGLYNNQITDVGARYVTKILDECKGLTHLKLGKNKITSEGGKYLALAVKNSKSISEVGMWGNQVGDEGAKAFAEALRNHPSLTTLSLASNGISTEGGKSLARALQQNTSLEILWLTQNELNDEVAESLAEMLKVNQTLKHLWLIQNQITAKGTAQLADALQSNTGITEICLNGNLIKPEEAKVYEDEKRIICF
Experiment: NOD1 signaling inhibitors, primary screen, cell-based, luminescence, uHTS (AID 1578)

outcome, active:
COc1ccc2[nH]c(=O)c3c(c2c1)OC(C)(C)C=C3, Fc1ccc(NC(=S)N2CCCN(c3ccc(C(F)(F)F)cn3)CC2)c(F)c1, O=C(O)c1c(NC(=O)c2cccc3ccccc23)sc2c1CCC2, Cc1ccccc1-c1nc(CSc2nc3c(c(=O)[nH]2)CCC3)c(C)o1, O=C(NC1CCCC1)c1sc(=S)n2c1[nH]c(=O)c1ccccc12, O=C(NCc1cccnc1)/C(=C/c1ccc(-c2cccc(Cl)c2)o1)S(=O)(=O)c1ccccc1, COc1ccc(NS(=O)(=O)c2cccc(NC(=O)c3ccc(S(=O)(=O)N4CCCCCC4)cc3)c2)cc1, O=C(COc1ccc(Cl)cc1Cl)Nc1ccc(C(=O)Nc2ccccc2C(=O)O)cc1, CN(C)c1ccnc2sc3c(=O)n(Cc4ccccc4)cnc3c12, COc1ccc(-n2nnnc2S(=O)(=O)CC(=O)N2CCCCC2)cc1, CC(C)c1ccc(-c2nnn(CCC(=O)O)n2)cc1, COc1cc(C(=O)N/N=C(\c2ccccc2)c2ccccn2)cc(OC)c1OC, CCCN(CC(=O)Nc1ccccc1C)C(=O)CCl, CCOC(=O)c1sc(NC(=O)CSc2n[nH]c(-c3ccccc3)n2)c(C#N)c1C, Nc1ncc([N+](=O)[O-])c(N2CCCCCC2)n1, O=C(NCc1cccnc1)/C(=C/c1ccc(-c2ccc(Cl)cc2)o1)S(=O)(=O)c1ccccc1, NC(=O)c1sc2nc3c(c(-c4cccs4)c2c1N)CCCCC3, N#CCCS(=O)(=O)c1nnnn1-c1ccccc1, N=C1SCC(=O)N1c1ncc(Cc2cccc(Cl)c2)s1, Cc1ccc(NC(=S)N/N=C/c2ccc([N+](=O)[O-])s2)cc1, N#Cc1ccc(C(=O)Nc2nc(-c3cccs3)c(C(=O)C(F)(F)F)s2)cc1, Cc1ccc(C(=O)N/N=C/c2ccc([N+](=O)[O-])s2)cc1, CCOC(=O)c1oc2ccc(S(=O)(=O)n3nc(-c4ccc(OC)cc4)cc3N)cc2c1C, Cc1c(C#N)c(NC(=O)CCl)n(Cc2ccccc2)c1C, O=C(Nc1nc(-c2cccs2)cs1)c1ccc(S(=O)(=O)N2CCCC2)cc1, O=C(CCl)N1N=C(c2ccco2)CC1c1ccco1 (configuration not stated), O=S(=O)(Nc1cccc2ncccc12)c1cccs1, COc1ccccc1-c1nnc(Sc2nc([N+](=O)[O-])nn2C)o1, S=c1[nH]nc(C2CCCCC2)n1/N=C/c1ccncc1, COc1ccc(CCNc2ncnc3sccc23)cc1OC, COc1ccc(-c2csc3ncnc(NCCO)c23)cc1, N#Cc1c(NC(=O)CSc2ncn[nH]2)sc2c1CCCCC2, Cc1cc(-c2ccc(C)c(S(=O)(=O)N3CCN(c4ccc(F)cc4)CC3)c2)on1, C=CCNC(=S)N/N=C(\C)c1ccccn1, COc1ccc(-c2csc(NC(=O)c3ccccc3NS(=O)(=O)c3ccc(C)cc3)n2)cc1, CCCN(CCC)S(=O)(=O)c1ccc(C(=O)Nc2nnc(-c3cc(OC)cc(OC)c3)o2)cc1, OCCCNc1nccc(-c2cc(Nc3cccc(Cl)c3)ncn2)n1, COc1cccc(N2CCN(c3ncnc4c3[nH]c3ccccc34)CC2C)c1 (configuration not stated), Br.CCCCCCCCCn1c2c(c(=N)c3c1CCC3)CCCC2, Cc1ccc(Nc2cc(C)nn2-c2nc(C)cc(=O)[nH]2)cc1, Cc1cc2c(NCc3ccccc3)ncnc2s1.Cl, CCOc1ccccc1CNC(=O)Cn1nc(C)c2c(C)n(-c3ccc(C)cc3)nc2c1=O, Cc1ccccc1Nc1nc(N)nc(CCl)n1, COc1ccc(C(=O)Nc2ccc(-c3ccc(C)o3)cc2)cc1S(=O)(=O)N1CCOCC1, CC(=O)n1c(Cl)c(NC(=O)CCl)c2ccccc21, COc1ccccc1-c1cc(C(F)(F)F)nc(S(=O)(=O)CCCC(=O)N2CCCCC2C)n1 (configuration not stated), Cc1cc(C(=O)NC2CCCc3c2cnn3-c2ccc(C(C)(C)C)cc2)nn1C (configuration not stated), COc1ccccc1NC(=O)c1cc2cc(Br)ccc2cc1O, CCOc1ccc2nc(NC(=O)c3ccccn3)sc2c1, O=C(NNC(=O)c1ccccc1OCc1ccc(F)cc1)c1ccccc1O, Brc1ccc2ncnc(Nc3cccc4ccccc34)c2c1, O=C(/C(=C\c1ccccc1)c1nc2ccccc2[nH]1)c1ccc(Cl)cc1, CC(C)c1ccc(-n2c(-c3ccccc3)c[n+]3c2CCc2ccccc2-3)cc1.[Br-], COc1cccc(C(=O)Nc2nc(-c3ccccc3)c(-c3ccccc3)o2)c1, Cn1c(-c2ccccc2)c(C(=O)CCl)c2ccccc21, CCN(c1ccc(OC)cc1)c1ncnc2nc[nH]c12, Cc1onc(-c2c(F)cccc2Cl)c1C(=O)Nc1nnc(C(F)(F)F)s1, C=CCn1c(Oc2ccccc2F)nc2c1c(=O)n(C)c(=O)n2C, O=C(CCCc1nc(-c2ccc(Cl)cc2)no1)NC1CCCC1, Cc1cc(C(=O)N/N=C/c2cc(Br)cc(Br)c2OC(=O)c2cccc(F)c2)n[nH]1, CC1=CC(C)(C)Nc2ccc(OC(=O)CN3C(=O)C4CCCCC4C3=O)cc21 (configuration not stated), Cc1sc2nc(SCc3ccc(C(=O)O)cc3)n(Cc3ccco3)c(=O)c2c1C, CC(C)(C)c1ccc(C(=O)N2CCCCCC2=O)cc1, COc1cc(OC)c(OC)cc1/C=C/C(=O)c1ccc(NS(=O)(=O)c2ccc(C)cc2)cc1, Cc1ccc(NC(=O)CSc2ncnc3ccccc23)cc1S(=O)(=O)N1CCOCC1, COc1ccc(C(=O)N/N=C(\C)c2ccccn2)cc1OC, O=c1c(Cl)c(Cl)cnn1Cc1nnc(-c2ccccc2Br)o1, COc1cc(NC(=O)COc2cc(O)c3c(c2)OC(C)(C)CC3=O)cc(OC)c1OC, N#CC(C#N)=C(Nc1ccc(F)cc1)SCc1cccc(Br)c1, O=C(CCl)N1c2ccccc2OCC1c1ccccc1 (configuration not stated), COc1ccc(-c2cc(=O)oc3c(C)c(O)ccc23)cc1, Cc1ccc2cccc(NS(=O)(=O)c3ccccc3)c2n1
